Experimental data taken from PubChem BioAssay (Tox21).
Inconclusive results are not listed. Activity calls are given as the source filed them. The call rests on the fitted dose curve; in most records, active means well fitted activation curve with a large enough effect in the signal ratio in the repeat runs (not every such curve was filed as active); inconclusive means weak or mixed curves, or effect the other way; inactive means flat fitted curve, though single readings scatter; the % refers to the signal ratio.

Test: qHTS assay to identify small molecule agonists of the endoplasmic reticulum stress response signaling pathway (AID 1159516)
Settings: ESRE-bla HeLa, ER stress beta-lactamase reporter, 5 h; series mostly up to 61 µM; activation: at the top concentration
In short: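 Cells are seeded at 1,500 per well and incubated overnight. Compounds in DMSO are added for 5 hr at 37 C, then beta-lactamase FRET substrate for 2 hr at room temperature, and fluorescence at 460 and 530 nm is measured.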
On the % scale 0 is the no-effect control and ±100 the full control effect.

Structure (SMILES) | activation
O=C(CCCCCCC(=O)Nc1ccccc1)NO | 4.16% (inactive)
CCCCC(=O)O[C@]1(C(=O)CO)CC[C@H]2[C@@H]3CCC4=CC(=O)CC[C@]4(C)[C@H]3[C@@H](O)C[C@@]21C | -7.64% (inactive)
CCCCC1C(=O)N(c2ccccc2)N(c2ccc(O)cc2)C1=O (stereo unspecified) | -5.7% (inactive)
Cc1nc2ccccc2s1 | 1.74% [at 78.8 µM] (inactive)
c1ccc(COCc2ccccc2)cc1 | -1.62% [at 78.8 µM] (inactive)
O=C(CCCCCCCCC#CI)Oc1ccccc1 | 0.491% (inactive)
O=C1OCCN1/N=C/c1ccc([N+](=O)[O-])o1 | -1.27% (inactive)
C[C@]12CCC(=O)C=C1C=C[C@@H]1[C@@H]2CC[C@@]2(C)[C@H]1CC[C@@]21CCC(=O)O1 | -0.737% (inactive)
CCOC(=O)N1CCC(n2c(=O)[nH]c3cc(Cl)ccc32)CC1 | -0.369% (inactive)
COc1cc2[nH]c(=O)[nH]c(=O)c2cc1OC | 2.41% (inactive)
OC(CCCN1CCCCC1)(c1ccccc1)c1ccccc1 | -0.421% (inactive)
Cc1cc(O)c2c(O)c3c(O)cccc3cc2c1 | 1.04% (inactive)
CCCc1c(OCCCOc2ccc(OCC(=O)O)cc2)ccc(C(C)=O)c1O | -0.434% (inactive)
COc1cc2c(N3CCN(C(=O)Nc4ccc(OC(C)C)cc4)CC3)ncnc2cc1OCCCN1CCCCC1 | 2.56% (inactive)
O=C(/C=C/c1ccccc1)OCCCc1ccccc1 | -1.13% (inactive)
OC/C(Br)=C(\Br)CO | -0.407% (inactive)
